“And” between values parts separate entries of the source, which are not always exact repeats. Equal values may be shown once. Screen size: about 360,000 compounds; about 11,000 (3.1%) were called active. For the sample, actives were picked, then their nearest neighbours and some compounds at random. Values without a mark were called inactive. Rule as the data show it: active = activity change below about -30%; inactive = the rest.
Biological target: D(1A) dopamine receptor (Homo sapiens) (UniProt P21728)
Sequence (P21728 whole entry, looked up): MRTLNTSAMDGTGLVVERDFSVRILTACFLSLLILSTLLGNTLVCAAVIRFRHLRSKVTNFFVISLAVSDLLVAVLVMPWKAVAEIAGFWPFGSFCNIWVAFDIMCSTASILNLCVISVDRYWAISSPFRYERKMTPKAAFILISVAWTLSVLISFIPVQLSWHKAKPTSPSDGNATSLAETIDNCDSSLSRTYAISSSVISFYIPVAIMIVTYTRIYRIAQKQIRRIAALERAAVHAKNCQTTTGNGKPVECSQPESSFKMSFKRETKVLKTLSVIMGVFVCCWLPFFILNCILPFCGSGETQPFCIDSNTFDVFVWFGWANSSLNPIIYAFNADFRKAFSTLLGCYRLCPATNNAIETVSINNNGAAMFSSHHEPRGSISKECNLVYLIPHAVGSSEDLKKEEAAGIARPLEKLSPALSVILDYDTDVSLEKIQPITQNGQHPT
Assay: Antagonist of Human D 1 Dopamine Receptor: qHTS
Details: HEK293 TREx D1 cells, calcium flux, dopamine EC80; at 10 µM; active compounds read low
Method in brief: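 Kinetic fluorescence of a calcium dye serves as the read-out. D1-expressing Hek293 Trex cells, induced overnight at 30 C, are exposed to compound for 180 s before an EC80 dopamine addition, then read 180 s further.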
% is scaled to controls: 0 for no effect and ±100 for the full control effect.

SMILES | activity change, negative = inhibition
Cc1ccc(NC(=O)Nc2ccc3oc(C)nc3c2)cc1 | -1.61%
CN(C)CCCN1C(=O)CSC1c1ccc([N+](=O)[O-])cc1 (centres undefined) | 26.5%
O=C(CSc1nc2ccccc2nc1Cc1ccccc1)N1CCCCC1 | -12.3%
CCCN(CCC)S(=O)(=O)c1ccc(C(=O)Nc2sc3c(c2C(=O)OC)CCN(CC)C3)cc1 | 27%
COC(=O)c1ccccc1NC(=O)c1ccc2c(=O)n3c(nc2c1)CCCCC3 | 5.25%
Cc1ccc(Nc2ccc(C(N)=O)cc2[N+](=O)[O-])cc1 | -47.2% (active)
Cc1ccc(C)c(Cn2c(C(=O)O)c(CNCc3cccs3)c3ccccc32)c1 | 57.2%
CSc1ccccc1C(=O)Nc1cccc(C(C)=O)c1 | -13.7%
Cc1nn(-c2ccc(F)cc2)c(-n2cccc2)c1C(=O)N1CCN(c2ccccc2)CC1 | 21%
N#Cc1nc(/C=C/c2ccc(F)cc2)oc1NCc1ccc(F)cc1 | 4.43%
CCc1ccc(NC(=O)CN2C(=O)C(c3ccccc3)=NC23CCCCCC3)cc1 | -6.53%
COc1ccc(NC(=O)C2=CC(c3ccc(OC)c(OC)c3)=NS(=O)(=O)N2C)cc1 | -44.8% (active)
O=C(COc1ccc(Cl)cc1)Nc1ccccc1OCc1cc(=O)n2ccccc2n1 | 0.395%
Cc1ccc(Cn2c(C)c3cnn(CC(=O)NCc4ccccc4)c(=O)c3c2C)cc1 | -2.69%
Cc1cc(C(=O)Nc2ccc(C)c(S(=O)(=O)N3CCOCC3)c2)c2ccccc2n1 | 11.4%
Clc1cccc(-n2ncc3c(NCCc4ccccc4)ncnc32)c1 | -27.8%
O=C(COC(=O)[C@H](Cc1ccccc1)NC(=O)c1cccs1)Nc1cc(F)ccc1F | -9.37%
COc1ccc(N2CCN(S(=O)(=O)CCNC(=O)C(c3ccccc3)c3ccccc3)CC2)cc1 | -1.95%
COC(=O)c1cc(S(=O)(=O)N2CCN(c3cc(Cl)ccc3C)CC2)c[nH]1 | 5.54%
COc1cc(C(CC(=O)NCCC(C)C)N2Cc3ccccc3C2=O)cc(OC)c1OC (centres undefined) | -5.18%
O=C(CSc1nnc(-c2c[nH]c3ccccc23)n1-c1ccc(F)cc1)NCc1ccco1 | 3.17%
CCC(=O)N1CCc2cc(CNC(=O)Nc3ccccc3Cl)ccc21 | 8.55%

SMILES | activity change, negative = inhibition
Cc1cccc(NC(=O)Cn2nc(-c3ccc(Cl)cc3)c3ccccc3c2=O)c1 | 6.9%
CCOc1ccc(N(CC(=O)NCCOc2ccccc2OC)S(=O)(=O)c2ccccc2)cc1 | -9.44%
CCn1c(Cc2ccccc2)nnc1SCC(=O)Nc1ccccc1 | -30.1% (active)
N#Cc1ccc(OCCN2C(=O)NC3(CCSC3)C2=O)cc1 (centres undefined) | -30.6% (active)
Cc1ccc(C(=O)Nc2ccc(OCc3cc(=O)n4c5c(sc4n3)CCCC5)cc2)cc1 | -13.4%
COc1ccc(SCc2cc(=O)c3ccc(C)c(C)c3[nH]2)cc1 | 7.95%
O=C(CCc1ccccc1)Nc1ncc([N+](=O)[O-])s1 | -30% (active)
Cc1ccc(NC(=O)Nc2sc3nc4n(c(=O)c3c2C)CCC(C)CC4)c(Cl)c1 (centres undefined) | 10.9%
COC(=O)CCc1sc(Nc2ccc(Br)cc2)nc1-c1ccc(OC)cc1 | -33.1% (active)
CC(=O)N(OCc1ccc(OC(C)C)c(Cl)c1)C(C)=O | -4.21%
Cc1ccc(N(CC(=O)NCc2ccc(Cl)cc2)S(=O)(=O)N(C)C)cc1 | 27%
Cn1nc(-c2ccccc2)c(-c2ccccc2)c(C(=O)Nc2ccc(S(N)(=O)=O)cc2)c1=O | -1.5%
N#Cc1cccc(Nc2c3c(nc4ccccc24)CCCC3)c1 | -36.2% (active)
CC1CCN(c2ccc(S(=O)(=O)Nc3cc(C(=O)O)cc(C(=O)O)c3)cc2[N+](=O)[O-])CC1 | 21.6%
CCC(CC)c1nn2cc(-c3ccccc3)nc2s1 | 14.7%
Cc1cccc2c(=O)cc(CSc3ccccc3NC(=O)C(C)C)[nH]c12 | -2.11%
COc1cccc(CNS(=O)(=O)c2ccc3c(c2)CC(C)N3C(=O)C2CCC2)c1 (centres undefined) | -10.7% and -1%
O=C(c1ccc(Cl)c([N+](=O)[O-])c1)N1CCN(c2ccccc2)CC1 | -35.8% (active)
CCn1c(SCc2cc(=O)n3ccsc3n2)nc2ccccc21 | -2.02%
COc1cccc(N2CCN(C(=O)CCCCCn3c(=O)[nH]c4ccccc4c3=O)CC2)c1 | -11.8%
COc1ccc(NC(=O)c2ccco2)cc1NC(=O)c1ccc(C#N)cc1F | -1.13% and -9.12%
Cc1ccc(CNC(=O)c2c(O)nc3c(C)cccn3c2=O)cc1 | 16.2%

Source: PubChem BioAssay AID504652 (National Center for Advancing Translational Sciences (NCATS), 2011)
